Our source for the binding signal values is publication PMC12136788.

The full ranking holds about 24,000 sequences; the median of “enrichment r” is about 0.99, and the highest 2% start at about 3.7. The list is a sample of the results.

B1: chr2:198351390:198351391:-_ENSG00000144381_ENST00000345042|hu_hu|hu_hu_hu_mus_False|78_78 (ssRNA)
RNA: GGGAGUUCUACAGUCCGACGAUCUCAUUCCCACCCUCCACAGAAAGGCUGCUUCUGUUCUCAUCUGUGGUGACACAGCGCUACAGUCCUGAUGCUCACAGAACAGUAGAGAUGCCUCAGUGAUUUAAGUUGAAAGCAGGACACCAACAGAGGAUUGAGCAUCA
B2: chr4:34758383:34758384:-_ENSMUSG00000039967_ENSMUST00000047950|mus_mus|FALSE|FALSE (ssRNA)
RNA: GGGAGUUCUACAGUCCGACGAUCUUCAUCAUCUGAACCAUCGUUGUCAUUAAACACUAUGAAAUCUGUUGAAUAAAGACUAUUCUUUUUUAUGGGUCGCUGUUCCUGUUUAGCCACAGUAUUAAUAUUAGUCUUUUGAUUUUCCAACAGAGGAUUGAGCAUCA
B3: chr17:13115065:13115066:+_ENSMUSG00000068039_ENSMUST00000151287|mus_mus|FALSE|FALSE (ssRNA)
RNA: GGGAGUUCUACAGUCCGACGAUCGAUACUUGCUCCAGAAGCUUUUGCAACAUGCUUCAGGUCUCGUUUUAAAACUCUCCUAACAGCCAUGGCACCAGCUUCCACAAAAUACUUGAGAUACAUAUCAUCAAUGCCACCAGUGGUCAACAGAGGAUUGAGCAUCA
B4: chr15:31385891:31385892:-_ENSMUSG00000039100_ENSMUST00000090227|mus_mus|motif|central (ssRNA)
RNA: GGGAGUUCUACAGUCCGACGAUCAUUCACUCCUAAACAGACACCCCUAGGCCUUAGUCACUCAUUUCCAUCUAAGGUUCGGUAGGAUUGUCAUGAUUACAAAAUGAGGCACUCAGACAGAUAGACAGGAAUGGAGACAUACAUCAACAGAGGAUUGAGCAUCA
B5: chr4:17845017:17845018:+_ENSG00000109805_ENST00000514176|hu_mus|hu_hu_hu_mus_False|1_58 (ssRNA)
RNA: GGGAGUUCUACAGUCCGACGAUCGCUCUCUUAACUUGUAUCUUCAUUAAGGAACUCUGCAAGGUUAAGUUUACUUUUUCUAGUGCUAGCUGUUUUGGCUCGUCUGGGUAAUCUCAUCUUCAUUUCUGAUGGUGGUUUGGAACUCAACAGAGGAUUGAGCAUCA
B6: chr6:146524949:146524950:-_ENSMUSG00000040250_ENSMUST00000032427|mus_hu|FALSE|FALSE (ssRNA)
RNA: GGGAGUUCUACAGUCCGACGAUCCUGCCUGCAAGAUUCUGCCAUAUAAGGGCAGUGAUCCACAACAAACACUGUUUUAUGAGAUUCAGAAAAAAUCUUCAUUUUGUUUUAACUUUCGUGCCUGGUCCUGCAGUGAAAACGAACCAACAGAGGAUUGAGCAUCA
B7: chr17:73774127:73774128:-_ENSG00000132475_ENST00000254810|hu_mus|motif|central (ssRNA)
RNA: GGGAGUUCUACAGUCCGACGAUCUGACAAGACUCCCCACCACUUGUGAAUGUAAAACAUUUAAUUUAAAAAUGUUGAACACGGCAAUAUAUAAAAUAGCUAUUAUAAAUGCACAUAGUGUAUUCUAUAGCUGCCAGGUUUACUCAACAGAGGAUUGAGCAUCA
B8: chr9:95013113:95013114:-_ENSG00000196305_ENST00000443024|hu_hu|hu_hu_hu_mus_False|68_108 (ssRNA)
RNA: GGGAGUUCUACAGUCCGACGAUCCUCAGUGAGAAAAGGCGUGUAAGGGGCCAUCAGUCUGCACAGAGAAAGCAGAACACUGAACAGUGUCUCCAGAGCCAUGACACAGUCUUCCACCCCACUCUCACCCUUUAACCUCCUCCUCAACAGAGGAUUGAGCAUCA
B9: chr8:41367971:41367972:+_ENSG00000147533_ENST00000520817|hu_hu|motif|central (ssRNA)
RNA: GGGAGUUCUACAGUCCGACGAUCAAUAUACAGUAUUAUUCCUAUCAAAUUUUUUUCUCAUAAGUUAUAUUUAUAACAAAACGGUAAUUAAAAUAUUUUUUAUACCUGCUUAUUCCAUAUCCAGGGACACAGCGGGAACAUUUACAACAGAGGAUUGAGCAUCA
B10: chr4:4237396:4237397:-_ENSG00000132406_ENST00000382753|hu_hu|motif|central (ssRNA)
RNA: GGGAGUUCUACAGUCCGACGAUCUAAAACUUCACAUUAGGAAAUGCUAAAAACCCAGUAAUGUACAUAAUGAUAAAAUCGGAAGUGAUGAGAAAACAUAAAAUAUUUUCAUUUGGUCCUGUCACCUAACAAAACUAUCAUAAACAACAGAGGAUUGAGCAUCA
B11: chr18:77696836:77696837:-_ENSMUSG00000025427_ENSMUST00000026494|mus_hu|FALSE|FALSE (ssRNA)
RNA: GGGAGUUCUACAGUCCGACGAUCCCUCAGAGGAUACCGGCUGGGUGGGCUGAGGUUGUGGGAGGAGCGAGGGAGGAGGAAAGGCAGGUUCAUGAUGGAGAGGCAGGGUUGUGGUGGGGGCGGGGGGGUGCCAAGUGUAGCAAGCAACAGAGGAUUGAGCAUCA
B12: chr8:35901500:35901501:-_ENSMUSG00000031529_ENSMUST00000033929|mus_mus|FALSE|FALSE (ssRNA)
RNA: GGGAGUUCUACAGUCCGACGAUCUAUAUAACAUGAUCUGUCUUUGUGUGUGGGACAGCCUGUUCCUCCUCCAAUUCCAUAAACAUACUGAUUGCUUUUUGAGGAGUUUUCAGCAAAGUAAAUUCCAGCUCCAAACAUCCCUCCCAACAGAGGAUUGAGCAUCA
B13: chr2:9728443:9728444:-_ENSG00000134308_ENST00000238081|hu_mus|motif|central (ssRNA)
RNA: GGGAGUUCUACAGUCCGACGAUCCUGCAUCUCCUUCUUGCUUAUAUCAAACGCCUCUUGGUAGGCUCCUUGGGAAUUUUCGGUUGUUUGUUUUCGAUCAUCGCCACAAGCUACUUCAGCAAGAUACCGGAAAUAAUCUCCCUUCAACAGAGGAUUGAGCAUCA
B14: 30602309_30602429_1961_3pUTR_ENSG00000107951_ENST00000263063|human|control|control (ssRNA)
RNA: GGGAGUUCUACAGUCCGACGAUCCGCCACACUCCACAGCUGAUGUUUUAAUAAAGUGCCACUGAGUAUCAGACUGAUCAAACUGAAAACAUCCCAGAACUUCAGACCAGGUUAAGGGGGCCAAUGAGAAGAUCAUGAAAAGUGCAACAGAGGAUUGAGCAUCA
B15: chr4:42003652:42003653:+_ENSG00000014824_ENST00000513699|hu_hu|motif|central (ssRNA)
RNA: GGGAGUUCUACAGUCCGACGAUCGGUACCAAUAUAUGGAUGACUACAGGGAACCAUGUUUGAAAAGCUUCCAAAUGUCACGGAAUUCUGCCACUCCUGGCGGUCGCUGGGAUUACAGGCCGCCGCCCUGCAUCGCAGACGGAGCAACAGAGGAUUGAGCAUCA
B16: 22790091_22790211_509_ncRNA_ENSMUSG00000026784_ENSMUST00000139472|mouse|control|control (ssRNA)
RNA: GGGAGUUCUACAGUCCGACGAUCAUGACUGGAGUUUGAUGAAGAAAGAACUGACUACUCAGACACCUGUCUCCCCACCGUGUGUGACACACACUAUAAGUCCCUCAGUAAUGAUGACAAUGUCUUGUAUCCUCUUCAUUUUUACAACAGAGGAUUGAGCAUCA
B17: chr2:202488911:202488912:-_ENSG00000155755_ENST00000286196|hu_mus|hu_hu_hu_mus_False|88_98 (ssRNA)
RNA: GGGAGUUCUACAGUCCGACGAUCAUUGAAACAUUUUCAUAAUAUUGAGAGAUGUUUUCAGCAUUAUGUAACAAAAGCUCAAUUGUAAAUACAUGUAUCUUAUAAAAAUACACUUAAAAACACGAGUGGGGAGCGCAGGCGCCACAACAGAGGAUUGAGCAUCA
B18: chr16:94690476:94690477:+_ENSMUSG00000040785_ENSMUST00000117648|mus_mus|motif|central (ssRNA)
RNA: GGGAGUUCUACAGUCCGACGAUCAGAAAUGUAAUGUAUUCAAGGUUCACAUGUCUGUAUUUGCCACUGCCUACAGGUCACGGAAAAUACCUAGUUUUUGAAUAGUUUCUAAUACAGUUAGCUUGUUUUCAGGCCACAUUACAACAACAGAGGAUUGAGCAUCA
B19: chr13:90237973:90237974:+_ENSMUSG00000012422_ENSMUST00000161568|mus_hu|FALSE|FALSE (ssRNA)
RNA: GGGAGUUCUACAGUCCGACGAUCAAGCACAGGUACAUAUAAGCAGCAAGAUUACAGUCAAUAGACUCUGAAAAUUGAAAAUGGCAGACAUAGCGAGGCCGGCGAUGCCGCAGCCACAUCACCCUUCCGGGGCUCAGGCGGAAGCAACAGAGGAUUGAGCAUCA
B20: chr1:163112212:163112213:-_ENSG00000143248_ENST00000313961|hu_hu|hu_hu_hu_mus_False|1_58 (ssRNA)
RNA: GGGAGUUCUACAGUCCGACGAUCUUUUAUUAUCAGUAAGAGUGAGUUACAUACUAGGCAAAGUAUUGGAUACAAUAUUCUAAAGAUAAACACUAUUGGUCCAGAAUUUAAAACUUUAUGAGCGAAGUGCUGGCACAGGAUUUACAACAGAGGAUUGAGCAUCA
B21: chr7:7679991:7679992:-_ENSG00000106399_ENST00000396682|hu_hu|hu_hu_hu_mus_False|48_88 (ssRNA)
RNA: GGGAGUUCUACAGUCCGACGAUCUGGGAUGAAUCUUUUCCAGCUUCCCUACGAAGCACACGGGCCGGUCGAUAUACUGUGGUAACAUGCCGGCGUUGACGCGCGCUUUGGGGAGCUGCAUUAUGUCCUCCAUGAUUCUGCCGCCAACAGAGGAUUGAGCAUCA
B22: chr9:56909451:56909452:+_ENSMUSG00000032290_ENSMUST00000034832|mus_hu|motif|central (ssRNA)
RNA: GGGAGUUCUACAGUCCGACGAUCCAUAAGUGCACACACACACACACACAGAAUGACAGAAAGGACUGGAAUACACGCCCGGCUUAUAAACGUGCUUGGCACUCAGGACGAUCUCUAGAAUAUGUAACUUGGUCAAGCUCUCUGCAACAGAGGAUUGAGCAUCA

This experiment has as its target T1, UNK ZnF1-3 (human, UniProt Q9C0B0 31-174).
T1 sequence: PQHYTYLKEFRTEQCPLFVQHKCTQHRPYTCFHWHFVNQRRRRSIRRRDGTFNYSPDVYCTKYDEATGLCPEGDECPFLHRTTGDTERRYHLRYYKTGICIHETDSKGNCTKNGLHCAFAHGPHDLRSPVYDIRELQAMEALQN
Put plainly: nsRBNS (natural sequence RNA bind-n-seq); RBNS binding buffer (assumed for nsRBNS): 25 mM Tris pH 7.5, 150 mM KCl, 3 mM MgCl2, 0.01% Triton X-100, 500 ug/ml BSA, 20 U/ml SUPERase-In, 4 C; UNK is unkempt and MSI1 is Musashi-1; names of the RNAs are library labels; protein concentration not given here; high values mean tight binding.
With B1, the binding signal worked out at 1.4 enrichment R.

Turning to B2, the binding signal was 0.418 enrichment R.

B3 returned a binding signal of 0.985 enrichment R.

B4: the binding signal is 1.25 enrichment R.

Consider B5, for which the binding signal came to 0.331 enrichment R.

As to B6, the binding signal is 1.02 enrichment R.

With B7, the binding signal came out at 1.13 enrichment R.

B8 had a binding signal of 1.61 enrichment R.

In the case of B9, the binding signal stood at 1.27 enrichment R.

Consider B10, for which the binding signal amounted to 1.05 enrichment R.

On to B11, for which the binding signal worked out at 3.07 enrichment R.

In turn, B12 returned a binding signal of 1.03 enrichment R.

In the case of B13, the binding signal was found to be 0.873 enrichment R.

Turning to B14, the binding signal was found to be 2.32 enrichment R.

On to B15, for which the binding signal was determined as 1.6 enrichment R.

B16 gave a binding signal of 0.985 enrichment R.

In the case of B17, the binding signal was determined as 0.63 enrichment R.

On to B18, for which the binding signal worked out at 0.656 enrichment R.

Molecule B19 showed a binding signal of 1.37 enrichment R.

As for B20, the binding signal worked out at 1.29 enrichment R.

The molecule B21 showed a binding signal of 0.421 enrichment R.

For B22, the binding signal was 1.4 enrichment R.
